Measurements from PubChem BioAssay AID431 (Sanford-Burnham Center for Chemical Genomics, 2006).
About 1,100 (1.7%) of roughly 63,000 compounds were called active. This excerpt belongs to a sample that is enriched for actives. Entries with a potency or affinity are not part of this list. Values without a mark were called inactive.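 How the source made its calls: active means compounds whose percent cytotoxicity in the single-dose primary screen, scaled between solvent and toxic-drug controls, exceeds 50; inactive means the rest.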

Assay: viability loss of HPDE-C7K cells – cell-based, fluorescence, HTS, primary screen (AID 431);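 further: 0% = DMSO solvent wells and 100% = doxorubicin-treated wells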
Settings: HPDE-C7K KRASV12 cells, Alamar Blue viability, 48 h; at 10 µM; hits give high values

Row | SMILES | cytotoxicity
1 | CC(C)(C)c1ccc(C(=O)N2CCC(C(=O)NCC3CCCO3)CC2)cc1 (stereo not drawn) | -1.9%
2 | COc1ccc(OC)c(Nc2cc(C(=O)NCCCN3CCOCC3)c3ccccc3n2)c1 | 1.8%
3 | Cn1c(CNC(=O)Cc2ccc3c(c2)OCO3)nnc1SCc1ccccc1 | -39.1%
4 | COc1cc(C(=O)N2CCN(c3ccc(C)cc3C)CC2)cc(OC)c1OC | 28.6%
5 | CC(C)(NO)/C(=N/O)c1ccc(Br)cc1 | -3.6%
6 | Cc1sc2ncnc(SCC(=O)N3CCCC3)c2c1C | -13.4%
7 | COc1ccccc1N1CCN(CC(O)COc2c(OC)cccc2OC)CC1 (stereo not drawn) | 3.7%
8 | Cc1cc(N2C3CCC2CC(O)(c2ccc(F)cc2)C3)nc(-c2ccccc2)n1 (stereo not drawn) | 76.5% (active)
9 | COCCCN1C(=O)c2[nH]nc(-c3ccccc3O)c2C1c1ccc(Cl)cc1 (stereo not drawn) | 62.9% (active)
10 | COc1ccc(Br)cc1C(=O)Nc1cccc(NC(=O)c2ccco2)c1 | 0.2%
11 | CCOc1ccc(-n2cnnn2)cc1S(=O)(=O)NCc1ccccc1 | 4.1%
12 | COC(=O)c1ccc(Oc2cc(C)nc(NCc3ccccc3)n2)cc1 | 1.6%
13 | CCOC(=O)N1CCN(Cc2nc(-c3ccccc3)no2)CC1 | 11.5%
14 | CCOC(=O)c1c(NC(=O)CSc2nnc(CNc3ccc(F)cc3)o2)sc(C)c1C | -12.6%
15 | O=C(Nc1cccc(NC(=O)c2ccc(-c3cccc(Br)c3)o2)c1)c1ccco1 | 66.3% (active)
16 | COc1ccccc1-c1cc(-c2cc(Cl)ccc2O)n[nH]1 | -3.1%
17 | CCN(CC)CCCNC(=O)Cn1cc2c(n1)CCC(C)C2 (stereo not drawn) | 3.7%
18 | COc1ccccc1-c1nnc2n1N=C(c1ccc(O)c(O)c1)CS2 | 54.8% (active)
19 | O=C(CSc1nc(-c2ccccc2)nc2c1CCCC2)N1CCOCC1 | -14.2%
20 | O=C(CSc1nc2ccccc2c(=O)n1C1CC1)NCc1ccccc1 | 3.5%
21 | Cc1onc(-c2c(F)cccc2Cl)c1C(=O)OCC(=O)NCc1ccco1 | 0.8%
22 | CC(C)c1ccc(NC(=O)C(c2ccccc2)N2CCN(C(=O)c3ccco3)CC2)cc1 (stereo not drawn) | -11.8%
23 | CCOC(=O)c1ccc(NC(=O)CCc2ccc(CC)o2)cc1 | 8.4%
24 | COc1ccccc1-c1cc(C(=O)Nc2cc(C)on2)no1 | 6.8%

Row | SMILES | cytotoxicity
25 | CC(C)CNS(=O)(=O)c1ccc(CCC(=O)N2CCN(Cc3ccccc3)CC2)cc1 | -1.6%
26 | COc1ccccc1-c1cc(C(F)(F)F)nc(S(=O)(=O)CCCC(=O)NC(C)C)n1 | -3.9%
27 | Cc1ccccc1NC(=O)N1C2CCCC1CC(NC(=O)C1CC1)C2 (stereo not drawn) | 54.6% (active)
28 | COc1ccc(NC(=O)N2CCCC(c3nc(-c4ccc(C(C)C)cc4)no3)C2)cc1 (stereo not drawn) | 65.6% (active)
29 | Cc1ccc2c(c1)CC1(CN2C)C(=O)OC2(CCCCC2)OC1=O | -4.6%
30 | COc1cccc(-c2nc(CS(=O)(=O)CC(=O)NCCC(C)C)c(C)o2)c1 | 2.6%
31 | Cc1ccc(CNc2oc(-c3cccs3)nc2C#N)cc1 | 0.3%
32 | COc1ccc(S(=O)(=O)Cc2ccc(C(=O)N3CCN(C(=O)c4ccco4)CC3)o2)cc1 | 1.6%
33 | COc1cccc(C2=CC(c3cc(OC)ccc3OC)n3nnnc3N2)c1 (stereo not drawn) | 65.1% (active)
34 | COc1ccc(N/C=C2\CCOC2=O)cc1 | 43.6%
35 | COc1ccc(N(CC(=O)Nc2ccc(C)cn2)S(=O)(=O)c2c(C)noc2C)cc1 | -11.9%
36 | O=C(Nc1nc(-c2ccco2)cs1)c1ccccc1 | 20.8%
37 | CC(C)Cn1c(N)c(C(=O)NCCN2CCOCC2)c2nc3ccccc3nc21 | -5.3%
38 | CC1CCCN(S(=O)(=O)c2cccc(-c3cn4cccnc4n3)c2)C1 (stereo not drawn) | -3%
39 | OC1CCCN(Cc2cccc3ccccc23)C1 (stereo not drawn) | 9.5%
40 | CCN(CC)c1ccc(NC(=O)c2c(OC)cccc2OC)c(C)c1 | -0.6%
41 | CC(=O)N(CCc1ccccc1C)Cc1cc2cc3c(cc2[nH]c1=O)OCO3 | 53.3% (active)
42 | C=C(c1ccc(O)cc1)c1ccc(O)cc1 | 12.5%
43 | COc1ccc(Oc2c(-c3ccc(O)cc3O)n[nH]c2C)cc1 | 27.1%
44 | Cc1noc(C(=O)Nc2c(C)nn(Cc3ccccc3)c2C)c1Cl | -3.9%
45 | O=C(CCC(=O)N(c1ccccc1)C(C(=O)NC1CCCC1)c1ccncc1)Nc1cccnc1 (stereo not drawn) | -0.5%
46 | N#Cc1c(NC(=O)CSc2nnnn2C2CCCC2)sc2c1CCCC2 | 50.4% (active)
47 | CCC(c1nnnn1Cc1ccco1)N(CCc1ccccc1)Cc1cc2cc(C)ccc2[nH]c1=O (stereo not drawn) | 36%
48 | CCOc1ccccc1CN1CCN(S(C)(=O)=O)CC1 | -4.6%

Row | SMILES | cytotoxicity
49 | Cc1cc(-c2ccccc2)c(C#N)c(SCC(N)=O)n1 | 0.4%
50 | CCN1CCN(c2ncnc3c2sc(=S)n3-c2ccccc2)CC1 | 2.5%
51 | Cc1cc(NC(=O)CSc2nnc3c(C)cc4cc(C)c(C)cc4n23)no1 | 10.3%
52 | CCOC(=O)c1[nH]c2ccc(OC)cc2c1NC(=O)C(C)N1CCSCC1 (stereo not drawn) | 31.2%
53 | CCCn1c(Sc2nnnn2-c2ccccc2)n[nH]c1=O | -14.1%
54 | COc1ccc(-c2nc(N)nc(C)c2Oc2ccccc2Br)c(O)c1 | 92.6% (active)
55 | COc1cc(-c2nc3cnccc3n2C)cc(OC)c1OC | -11.3%
56 | O=S(=O)(Cc1ccccc1)NCc1ccccn1 | 1.9%
57 | CCNC(=O)c1cc2c(=O)n3cccc(C)c3nc2n(CCc2ccccc2)c1=N | 66.8% (active)
58 | Cc1cc(C)nc(SC(C)C(=O)Nc2ccc(S(N)(=O)=O)cc2)n1 (stereo not drawn) | -10.7%
59 | CC(=O)c1ccc(C(=O)Nc2nnc(-c3ccc(Cl)cc3)o2)cc1 | 44.7%
60 | COC(=O)c1ccc(C2/C(=C(\O)c3ccc(OC)c(C)c3)C(=O)C(=O)N2c2cc(C)on2)cc1 (stereo not drawn) | 13.9%
61 | N#Cc1c2n(cnc1=O)CCCCC2 | 0%
62 | Cc1ccc(C2c3c(oc4cc(C)c(C)cc4c3=O)C(=O)N2CCCN2CCOCC2)cc1 (stereo not drawn) | -5.4%
63 | Cc1ccc2c(c1)N(C(C)C(=O)NCCc1ccccc1)C(=O)CO2 (stereo not drawn) | -4.9%
64 | Clc1ccc(-c2nnc3sc(Cc4cccs4)nn23)c(Cl)c1 | -3.4%
65 | Cc1ccc2nsnc2c1S(=O)(=O)N1CCN(C(=O)C2CCCO2)CC1 (stereo not drawn) | -15.6%
66 | CCOC(=O)N1CCC(N2CCN(S(=O)(=O)CC)CC2)CC1 | 3.6%
67 | O=S(=O)(c1ccc2ccccc2c1)N(CC(O)CN1CCOCC1)c1ccccc1 (stereo not drawn) | -11.1%
68 | Cc1nn(-c2ccccc2)c(OC(=O)c2cccs2)c1S(=O)(=O)c1ccccc1 | 1.2%
69 | COC(=O)c1ccsc1NC(=O)C1COc2ccccc2O1 (stereo not drawn) | 4.6%
70 | COc1ccccc1-n1c(SC)nc(O)cc1=O | 6.5%
71 | Cc1ccc(C(=O)NCc2ccco2)cc1S(=O)(=O)N1CCCCC1 | -20.4%
72 | COC(=O)COc1ccc(S(=O)(=O)Nc2cc(OC)ccc2OC)cc1 | 0%

Row | SMILES | cytotoxicity
73 | Cc1sc2ncnc(NCc3ccco3)c2c1C | 0.5%
74 | CCOC(=O)N1CCC(NC(=O)Cn2cccc2C(=O)c2ccccc2)CC1 | -6.2%
75 | O=C(Nc1ccc(F)c(F)c1)NC1CCCCC1 | -0.5%
76 | Cc1nc(NC2=NCN(Cc3ccc4c(c3)OCO4)CN2)nc2ccccc12 | 15.2%
77 | COc1ccc(CCNC(=O)C2=COCCO2)cc1 | -8.1%
78 | OCC(CO)(CO)N=Cc1c(O)ccc2ccccc12 | 68% (active)
79 | Cc1cc(N2C(=O)C(O)=C(C(=O)c3ccco3)C2c2cccnc2)no1 (stereo not drawn) | -10.4%
80 | Cc1nc2c(C(=O)O)cnn2c(C)c1Cc1ccccc1F | -2.2%
81 | CCCOC(=O)Nc1nc2ccccc2o1 | -0.4%
82 | COC(=O)[C@@H](NC(=O)Nc1ccccc1F)C(C)C | 1.9%
83 | CCCCn1c(NC(=O)c2ccccc2Cl)c(C#N)c2nc3ccccc3nc21 | 35.8%
84 | O=C(CSc1ncc(-c2ccc(F)cc2)n1Cc1ccco1)Nc1ccc2c(c1)OCO2 | 86.3% (active)
85 | O=S1(=O)C=C(Sc2nc3ccccc3s2)c2ccccc21 | 107% (active)
86 | Cc1cccc(N2CCN(c3cc(C)nc4nnnn34)CC2C)c1 (stereo not drawn) | -38.8%
87 | COc1cc(C2CC(=O)c3c([nH]c(C(=O)OCCOC(C)C)c3C)C2)cc(OC)c1OC (stereo not drawn) | 5.8%
88 | COC(=O)C1(CCSC)NC(c2ccccc2OC)C2C(=O)N(C)C(=O)C21 (stereo not drawn) | 8%
89 | COCCn1c(N)c(S(=O)(=O)c2cccs2)c2nc3ccccc3nc21 | -1.6%
90 | O=C(NCc1ccc2c(c1)OCO2)c1cc2n(n1)C(C(F)(F)F)CC(c1ccc3c(c1)OCO3)N2 (stereo not drawn) | 21.6%
91 | COc1cccc(N2CCN(CC(=O)c3c[nH]c4ccc(OC)cc34)CC2C)c1 (stereo not drawn) | 17.4%
92 | COc1ccccc1N1CCN(C(=O)C2CCN(S(=O)(=O)c3ccc(Cl)cc3)CC2)CC1 | -11.9%
93 | O=C(NCc1ccco1)C(Cc1ccccc1)N1C(=O)c2ccccc2C1=O (stereo not drawn) | -12.8%
